Compound activity deposited in PubChem BioAssay by National Center for Advancing Translational Sciences (NCATS).
The list is not random: actives were taken first. Their share in the collection is about 11%.
IMPase Li cell: cell-permeable IMPase inhibitors with lithium potentiation | AID 1457 | CHO-M1 cells, IP1 TR-FRET (IP-One), carbachol + lithium | Potency, µM (series often up to 59.4 µM), for inactives: at the highest dose activity, negative = IMPase inhibition, most hits filed as inhibitors | 210,000 tested, 0.35% active;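 note: IP1 builds up when IMPase is blocked and the TR-FRET signal falls; potency is the fitted concentration of half-maximal effect; plate controls were basal vehicle for no effect and high inhibitor control for full effect; nearly all actives have a fitted effect of over 50% in size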
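CHO-M1, 2000 cells/well, 16–30 h culture; cpd + low Li+, 30 min 37C; lysis with d2-IP1/Eu-anti-IP1 Ab, 10 min RT; TR-FRET 665/620 ratio and 620 channel; AC50 via Hill.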
IMPase cell inh: membrane-permeable compound that blocks inositol monophosphatase; P97697; CHO-M1 cells, IP1 accumulation, HTRF TR-FRET ratio; inhibition (IP1 accumulation), % at 46.1 µM; 120,000 tested, under 10 active; AID 901; active = well fitted curve in the direction sought with a large enough effect in the signal ratio, not every such curve was filed as active; inconclusive = small, poorly fitted or top-dose-only effect, or a change in a side signal; inactive = no such curve, though single readings can be large or run the other way; the % refers to the signal ratio;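 note: cells stimulated with carbachol in lithium chloride buffer; plate controls were DMSO basal wells for no effect and reference inhibitor wells for full effect; higher means more IMPase inhibition seen as more IP1 and lower FRET ratio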
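Seeded CHO-M1 cells were dosed with compound at up to 46 uM, stimulated with carbachol for 30 min, then lysed in IP-One detection reagents. Higher IP1 lowers the TR-FRET signal.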
PNC inhibitor: perinucleolar compartment assembly inhibition. 140,000 tested, 3.1% active. activity change (PNC), negative = inhibition, % at 10 µM. PC3M PTB-GFP, PNC prevalence imaging, 16 h; hits give low values. AID 2417;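 active = readout at or below -70, meaning at least 70% loss of cells showing the perinucleolar compartment, a nuclear body marking cancer cells; inconclusive = readout between -30 and a set limit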;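 note: plate controls were DMSO wells for no effect and camptothecin positive control wells for full effect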
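Compounds are pinned in duplicate onto adhered PC3M cells stably expressing GFP-tagged PTB and incubated 16 h at 37 C. Cells are then fixed, nuclei stained with Hoechst, and PNC-positive cells counted.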
ALOX12 inhib: blocks human 12-lipoxygenase activity | P18054 | purified 12-hLO, xylenol orange hydroperoxide absorbance | Potency, µM (doses to about 57.1 µM), without a hit: at the top dose activity change, negative = inhibition, most hits filed as inhibitors | 150,000 tested, 0.12% active | AID 1452; note: potency is the fitted concentration of half-maximal effect; nearly all actives have a fitted effect of over 55% in size
Target sequence (P18054 whole entry, looked up): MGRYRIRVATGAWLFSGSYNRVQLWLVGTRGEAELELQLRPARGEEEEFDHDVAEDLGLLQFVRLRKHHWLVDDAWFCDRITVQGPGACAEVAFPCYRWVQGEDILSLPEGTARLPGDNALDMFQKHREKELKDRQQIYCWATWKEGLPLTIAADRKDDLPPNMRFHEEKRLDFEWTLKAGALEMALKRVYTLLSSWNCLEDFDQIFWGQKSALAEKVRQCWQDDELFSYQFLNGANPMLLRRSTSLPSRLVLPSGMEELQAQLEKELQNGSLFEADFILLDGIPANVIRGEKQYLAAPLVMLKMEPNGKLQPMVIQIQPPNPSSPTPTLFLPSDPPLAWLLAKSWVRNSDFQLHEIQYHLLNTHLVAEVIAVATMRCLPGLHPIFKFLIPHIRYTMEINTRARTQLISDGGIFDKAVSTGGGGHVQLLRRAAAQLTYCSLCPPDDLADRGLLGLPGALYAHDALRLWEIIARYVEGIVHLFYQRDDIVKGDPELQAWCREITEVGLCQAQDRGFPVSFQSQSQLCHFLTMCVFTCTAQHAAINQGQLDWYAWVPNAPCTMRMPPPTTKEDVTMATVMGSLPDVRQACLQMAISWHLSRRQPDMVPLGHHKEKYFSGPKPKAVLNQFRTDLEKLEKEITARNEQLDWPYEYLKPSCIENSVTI
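Lipoxygenase turnover measured by absorbance at 573 and 405 nm after Fe-XO development. Human 12hLO 150 nM, arachidonate 40 uM, pH 7.0 Hepes buffer with detergent; 15 min compound preincubation, 30 min reaction.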
ALDH1A1 inh: blocks purified human ALDH1A1 activity; Purified ALDH1A1, NADH fluorescence, propionaldehyde substrate; 220,000 tested, 7.3% active; AID 1030; Potency, µM (series often up to 75.3 µM), for inactives: at the top dose activity, negative = inhibition, hits mostly inhibitors; P00352; active = well fitted inhibition curve with a large enough effect, not every such curve was filed as active; inconclusive = small, poorly fitted or top-dose-only effect, or another doubt; inactive = no such curve, though single readings can be large or run the other way;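 note: potency is the fitted concentration of half-maximal effect; plate controls were no enzyme wells and a reference inhibitor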
HPGD inh: HPGD (human) dehydrogenase inhibition; Potency, µM, for the others: at the top dose activity change, negative = inhibition, most hits filed as inhibitors; purified HPGD, NADH fluorescence kinetic, PGE2 substrate; P15428; 150,000 tested, 4.3% active; active = well fitted inhibition curve with a large enough effect, not every such curve was filed as active; inconclusive = small, poorly fitted or top-dose-only effect, or another doubt; inactive = no such curve, though single readings can be large or run the other way; note: potency is the fitted concentration of half-maximal effect
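NADH formation kinetics: reaction with 30 uM PGE2 and 1 mM NAD+ (final), 20 nM enzyme, Tris-HCl pH 8 with Tween 20, after 15 min compound preincubation at room temperature. Fluorescence change, last versus first of five reads.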
* = called active by the depositor; u = inconclusive; x = no result given; [ ] = dose if it differs, or a comment. Unless noted, calls come from the whole dose curve; as a rule, active = well fitted curve in the direction sought with a large enough effect; inconclusive = small, poorly fitted or top-dose-only effect, or another doubt; inactive = no such curve, though single readings can be large; an effect the other way counts as inactive or inconclusive. Unless noted, % is set by controls: 0 for no effect and ±100 for the full control effect.

SMILES	IMPase Li cell	IMPase cell inh	PNC inhibitor	ALOX12 inhib	ALDH1A1 inh	HPGD inh
CN(C)c1nc(-c2cccc(NS(C)(=O)=O)c2)nc2ccccc12	-2%	x	x	x	-2%	x
O=C(NCCN1CCCCC1)c1ccc(I)cc1	17%	9	x	-4%	2%	-3%
CN(Cc1cccc2ccccc12)Cc1cccc2ccccc12	0%	x	x	0%[11.4 µM]	10%[13.5 µM]	-5%
CC(C)CCN1C(=O)c2ccc(C(=O)NCc3ccco3)cc2C1=O	27%[38.3 µM]	5	u	2%	11µM*	-16%
O=C(NC(NC(=S)Nc1ccc(Cl)cc1Cl)C(Cl)(Cl)Cl)c1cccc([N+](=O)[O-])c1 (stereo unspecified)	33%[38.3 µM]	12	106	u	18µM*	-14%
Cc1cc(C)n(Cc2ccccc2)c(=O)c1S(=O)(=O)c1ccccc1	1%[38.3 µM]	2	30	11%	u	-5%
CCCCNc1nc(C)nc2c1nc(-c1ccccc1)n2CC1CCCN1CC (stereo unspecified)	7%	x	x	0%	u	u
COc1cccc(OC)c1NC(=O)CN1CCC(NC(=O)c2cccc(F)c2)CC1	3%	11	u	3%	40µM*	-13%
CCC(=O)Nc1cc(-c2nc3cc(C)cc(C)c3o2)ccc1C	x	5	x	x	x	x
Cc1nnc(SCC(=O)N2c3ccccc3CC2C)[nH]c1=O (stereo unspecified)	-15%	x	47	0%	11µM*	-26%
O=C(COC(=O)Cc1ccc(Br)cc1)NC1CCCCCC1	6%	x	x	x	-5%	x
Cc1ccc(NC(=S)N/N=C/c2c(Cl)cccc2Cl)c(C)c1	7%	13	-98*	u	-5%	-16%
O=C(NCC1COc2ccccc2O1)C1CCCN(S(=O)(=O)c2cnc[nH]2)C1 (stereo unspecified)	14%[38.3 µM]	11	-93*	0%	-1%	-9%
Cc1ccc(NC(=O)c2ncn(-c3ccccc3)n2)cc1Cl	x	-4	x	x	x	x
Cc1ccccc1C(=O)NC(=S)Nc1ccccc1N1CCCC1	5%	x	x	x	25µM*	x
Cc1ccc2nc3c(cc(C#N)c(=O)n3CCN3CCOCC3)c(=O)n2c1	x	17	-122*	-3%	u	x
Cc1ccc(C)c(C(C)NC(=O)CC#N)c1 (stereo unspecified)	2%	x	x	x	-5%	x
O=C(O)[C@@H]1Cc2c([nH]c3ccccc23)[C@@H](CCCCO)N1	-3%	x	x	0%[11.4 µM]	1%[13.5 µM]	-11%
Cc1cc(C)n(-c2nc(N(c3ccccc3)c3ccccc3)nc(-n3nc(C)cc3C)n2)n1	24%	-11	-100*	14%	7%	-30%
O=C(OCc1nc2ccccc2s1)c1cccc(S(=O)(=O)N2CCOCC2)c1	-1%[38.3 µM]	2	-100*	-6%	-7%	-18%
CC(C)(C)c1ccc(S(=O)(=O)Nc2cccnc2)cc1	14%[38.3 µM]	10	24	-11%	u	-10%
CCCN1C(=O)/C(=C/c2cc(C)n(C)c2C)SC1=Nc1ccc(OC)cc1	24%[38.3 µM]	8	11	-20%	2µM*	-17%
Cc1cc(SC#N)cc(C)c1NC(=O)CCl	-11%	-10	-115*	0%	u	u
O=C(O)CNC(=O)[C@H]1NC(C(F)(F)F)(C(F)(F)F)OC1(C(F)(F)F)C(F)(F)F	-13%	x	x	0%[11.4 µM]	1%[13.5 µM]	0%
O=C(OCCCN=C1NS(=O)(=O)c2ccccc21)c1ccc([N+](=O)[O-])cc1	10%	x	x	x	10%	x
SMILES	IMPase Li cell	IMPase cell inh	PNC inhibitor	ALOX12 inhib	ALDH1A1 inh	HPGD inh
CCOC(=O)c1ccc(N2C(=O)CC(N3CCCC(C)C3)C2=O)cc1 (stereo unspecified)	17%[38.3 µM]	1	44	7%	3.2µM*	-16%
CCn1c(SCC(=O)N2CCN(c3ccc(F)cc3)CC2)nc2ccccc2c1=O	22%[38.3 µM]	-4	-15	2%	25µM*	-18%
O=S(=O)(Cc1ccccc1)N1CCn2c(nc3ccccc32)C1	-1%[38.3 µM]	3	-87*	-6%	-2%	-3%
O=[N+]([O-])c1ccc(N2CCSCC2)cc1	18%	x	x	x	u	x
COc1ccc2c(c1)O[C@@H](c1ccc3c(c1)OCO3)[C@H](OC(=O)Nc1ccc(OC(F)F)cc1)C2=O	3%	x	x	x	-2%	-3%
O=c1cnc2cnc(Oc3ccccc3)nc2n1Cc1ccc(F)cc1	1%	x	x	-11%	u	-20%
COc1ccc2cc(CN(Cc3cccnc3)Cc3nnnn3Cc3ccccc3)c(=O)[nH]c2c1	1%[38.3 µM]	u	-18	-10%	8.9µM*	-3%
Cc1cc(C2=NNC(=NC3CCCCC3)SC2)c(C)n1-c1c(C)n(C)n(-c2ccccc2)c1=O	-2%	x	u	-2%	u	-24%
NC(=O)C1CCN(c2ccc([N+](=O)[O-])cc2Cl)CC1	-6%	x	x	x	20µM*	x
COc1cccc2cc(C(=O)NC(C)C3CCCO3)c(=O)oc12 (stereo unspecified)	24%[38.3 µM]	9[1.84 µM]	-87*	3%	u	-26%
CC1=NN(c2ccccc2)C(=O)/C1=C\c1cc(C)n(-c2ccccc2)c1C	18%	1	u	1%	u	-24%
C=CCNC(=O)c1ccc(Cn2cc(C(F)(F)F)ccc2=O)cc1	9%	x	x	x	-4%	x
Cc1cc(/C=c2\sc3nc4ccccc4n3c2=O)c(C)n1-c1ccc(C(=O)O)cc1	12%	x	x	x	u	x
COc1cccc(-c2cc(NCc3cccc(C)c3)ncn2)c1	6%	x	x	x	-7%	x
O=C(c1ccccc1)c1ccc(C(=O)N2CCOCC2)cc1	-5%[38.3 µM]	-1	-29	0%	-4%	7.9µM*
COCCn1c(SCC(=O)Nc2ccc(NC(=O)c3ccco3)c(OC)c2)nc2ccccc2c1=O	5%[38.3 µM]	-2	14	-2%	-197%	u
CCOC(=O)/C=C/C(=O)OCC(=O)Nc1c(Cl)cccc1Cl	1%	x	x	x	-2%	x
N=C1/C(=C\c2ccc(SCc3ccccc3)o2)C(=O)N=C2SC=NN12	0%	x	x	x	7%	x
COc1ccc(-n2c(Cc3cccn3C)nnc2SCC(=O)NCC2CCCO2)cc1 (stereo unspecified)	25%[38.3 µM]	3	-10	4%	-13%	-9%
Cc1cc2ccccc2c(=O)n1CC(=O)NCCC1=CCCCC1	13%	x	x	x	25µM*	x
O=[N+]([O-])c1ccc(-c2c[nH]c(=S)[nH]2)cc1	x	x	x	x	0.5µM*	x
O=C(c1ccco1)N1CCN(c2nc(C3CC3)nc3c2nnn3Cc2ccccc2Cl)CC1	7%	x	-13	-4%	u	u
Cc1ccc(-c2cc(C(=O)NC3=NCCS3)c3cc(Br)ccc3n2)o1	u	-14	-17	5%	0.11µM*	2.5µM*
